Source: PubChem BioAssay (NCI)
The panel holds about 79,000 compounds, 15% with a hit somewhere; the sample as a whole holds those more often. Active and inactive are the calls of the source. No stated cut-off is given here; in the data, active means growth inhibition above about 70%; inactive means the rest.

What was measured:
[1] = NCI Yeast Anticancer Drug Screen. Data for the wt2 strain (AID 169);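 further: 0% = growth of vehicle-treated yeast cultures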; conditions: S. cerevisiae wt2 strain growth inhibition, hits give high values
Procedure, shortened: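 Treated yeast vs. vehicle-treated yeast: growth inhibition determined.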

[2] = NCI Yeast Anticancer Drug Screen. Data for the mlh1 strain (AID 171);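 further: 0% = growth of vehicle-treated control cultures of the same strain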; conditions: S. cerevisiae mlh1 strain growth inhibition, hits give high values
Procedure, shortened: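 A yeast strain with a defined genetic lesion serves as the test organism. Cultures receive compound or vehicle, and growth is measured.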

[3] = NCI Yeast Anticancer Drug Screen. Data for the sgs1 strain (AID 173);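 further: 0% = growth of vehicle-only control cultures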; conditions: S. cerevisiae sgs1 mutant, hits give high values
Procedure, shortened: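 A genetically defined yeast mutant is incubated with the test compound, and its growth is compared to that of the same strain given vehicle.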

[4] = NCI Yeast Anticancer Drug Screen. Data for the mlh1 rad18 strain (AID 175); conditions: S. cerevisiae mlh1 rad18 strain growth inhibition, hits give high values
Procedure, shortened: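 Steps: expose repair-defective yeast to compound; measure growth; express inhibition against vehicle-treated controls.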

[5] = NCI Yeast Anticancer Drug Screen. Data for the rad18 strain (AID 177); conditions: S. cerevisiae rad18 mutant growth inhibition, hits give high values
Procedure, shortened: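 Measured value is growth inhibition of a yeast strain bearing a DNA repair alteration, referenced to vehicle-treated cells.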

[6] = NCI Yeast Anticancer Drug Screen. Data for the rad52 strain (AID 147);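 further: 0% = growth of vehicle-treated control cultures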; conditions: S. cerevisiae rad52 mutant growth inhibition, hits give high values
Procedure, shortened: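 Here a repair-compromised yeast strain receives each compound; its growth is then quantified and normalised to vehicle-only controls.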

[7] = NCI Yeast Anticancer Drug Screen. Data for the wt1 strain (AID 149);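 further: 0% = growth of vehicle-treated wt1 cultures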; conditions: S. cerevisiae wt1 strain (SPY 50644) growth inhibition, hits give high values
Procedure, shortened: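 wt1 strain grown with compound or vehicle; inhibition taken from the growth difference.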

[8] = NCI Yeast Anticancer Drug Screen. Data for the rad50EPP+ strain (AID 151);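 further: 0% = growth of vehicle-treated control cultures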; conditions: S. cerevisiae rad50 mutant strain, hits give high values
Procedure, shortened: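 Read-out is yeast growth inhibition relative to vehicle; cells used were the rad50EPP+ strain.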

[9] = NCI Yeast Anticancer Drug Screen. Data for the mgt1 strain (AID 153); conditions: S. cerevisiae mgt1 mutant growth inhibition, hits give high values
Procedure, shortened: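 Measured: inhibition of mgt1 yeast growth by compound, normalized to vehicle-treated cultures.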

[10] = NCI Yeast Anticancer Drug Screen. Data for the rad50 strain (AID 155);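 further: 0% = growth of vehicle-only cultures of the same strain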; conditions: S. cerevisiae rad50 strain growth inhibition, hits give high values
Procedure, shortened: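 DNA repair mutant yeast, compound exposure, growth read-out; inhibition is taken relative to vehicle.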

[11] = NCI Yeast Anticancer Drug Screen. Data for the mec2-1 strain (AID 157); conditions: S. cerevisiae mec2-1 strain, hits give high values
Procedure, shortened: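 Using mec2-1 yeast: add compound, measure growth, express inhibition versus vehicle-treated cultures.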

[12] = NCI Yeast Anticancer Drug Screen. Data for the rad14 strain (AID 159);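 further: 0% = growth of vehicle-treated control cultures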; conditions: S. cerevisiae rad14 strain growth inhibition, hits give high values
Procedure, shortened: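 DNA repair-defective yeast, compound-exposed; % growth inhibition derived by comparison with vehicle-treated controls.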

[13] = NCI Yeast Anticancer Drug Screen. Data for the sgs1 mgt1 strain (AID 161);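 further: 0% = growth of cultures given vehicle only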; conditions: S. cerevisiae sgs1 mgt1 strain, hits give high values
Procedure, shortened: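 This yeast growth screen uses a strain with defined DNA-repair lesions; compound-treated growth is compared with vehicle-treated growth.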

[14] = NCI Yeast Anticancer Drug Screen. Data for the CLN2oe strain (AID 163);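 further: 0% = growth of vehicle-only control cultures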; conditions: S. cerevisiae CLN2oe strain, hits give high values
Procedure, shortened: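 Whole-cell yeast growth assay. A strain engineered for altered cell-cycle control received compound, and inhibition relative to vehicle-treated cultures was recorded.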

[15] = NCI Yeast Anticancer Drug Screen. Data for the cln2 rad14 strain (AID 165);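 further: 0% = growth equal to vehicle treated cultures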; conditions: S. cerevisiae cln2 rad14 strain, hits give high values
Procedure, shortened: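 Yeast strain cln2 rad14, bearing defects in cell cycle control and DNA repair, serves as the test system; values reflect growth inhibition compared with vehicle.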

[16] = NCI Yeast Anticancer Drug Screen. Data for the bub3 strain (AID 167); conditions: S. cerevisiae bub3 mutant strain, hits give high values
Procedure, shortened: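 In this screen, a yeast mutant lacking normal mitotic checkpoint function is challenged with compound. Relative growth versus vehicle gives the inhibition value.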

[17] = at 5.0 µM (retest, dose inferred, filed as 0.5)
[18] = at 50.0 µM (retest, dose inferred, filed as 5.0)

Measured: growth inhibition

COC1=CC(=O)C(C2(OC(C)C)OC(=O)C(Cl)=C2Cl)=CC1=O (centres undefined)
active: [1]; at 11.0 µM 98% | [1]; at 33.0 µM 99% | [1]; at 100.0 µM 99% | [2]; at 11.0 µM 99% | [2]; at 33.0 µM 99% | [2]; at 100.0 µM 99% | [3]; at 11.0 µM 99% | [3]; at 33.0 µM 99% | [3]; at 100.0 µM 99% | [4]; [18] 99% | [4]; at 50.0 µM 91.8% | [5]; at 11.0 µM 99% | [5]; at 33.0 µM 99% | [5]; at 100.0 µM 99%
inactive: [1]; at 1.2 µM -1% | [1]; at 3.7 µM 10% | [2]; at 1.2 µM 2% | [2]; at 3.7 µM 27% | [3]; at 1.2 µM 2% | [3]; at 3.7 µM 37% | [4]; [17] 43% | [5]; at 1.2 µM 7% | [5]; at 3.7 µM 49%

c1ccc(-c2ccnc3c2ccc2c(-c4ccccc4)ccnc23)cc1
active: [6]; at 33.0 µM 99% | [6]; at 100.0 µM 99% | [7]; at 33.0 µM 97% | [7]; at 100.0 µM 97% | [8]; at 33.0 µM 97% | [8]; at 100.0 µM 97% | [9]; at 33.0 µM 98% | [9]; at 100.0 µM 97% | [10]; at 33.0 µM 98% | [10]; [18] 97% | [10]; at 50.0 µM 91.2% | [10]; at 100.0 µM 97% | [11]; at 33.0 µM 99% | [11]; [18] 98% | [11]; at 50.0 µM 92.8% | [11]; at 100.0 µM 96% | [12]; at 33.0 µM 98% | [12]; at 100.0 µM 97% | [13]; [18] 97% | [13]; at 50.0 µM 92.1% | [14]; at 33.0 µM 98% | [14]; at 100.0 µM 98% | [15]; [18] 96% | [15]; at 50.0 µM 92% | [16]; at 33.0 µM 98% | [16]; [18] 96% | [16]; at 50.0 µM 90.3% | [16]; at 100.0 µM 97% | [1]; at 33.0 µM 98% | [1]; at 100.0 µM 97% | [2]; at 33.0 µM 98% | [2]; at 100.0 µM 98% | [3]; at 33.0 µM 98% | [3]; at 100.0 µM 96% | [4]; [18] 97% | [4]; at 50.0 µM 90.3% | [5]; at 33.0 µM 98% | [5]; at 100.0 µM 97%
inactive: [6]; at 1.2 µM 4% | [6]; at 3.7 µM 21% | [6]; at 11.0 µM 50% | [7]; at 1.2 µM 5% | [7]; at 3.7 µM -4% | [7]; at 11.0 µM 9% | [8]; at 1.2 µM 2% | [8]; at 3.7 µM -4% | [8]; at 11.0 µM 22% | [9]; at 1.2 µM 10% | [9]; at 3.7 µM -9% | [9]; at 11.0 µM 63% | [10]; at 1.2 µM 7% | [10]; at 3.7 µM 13% | [10]; [17] 2% | [10]; at 11.0 µM 67% | [11]; at 1.2 µM 22% | [11]; at 3.7 µM 24% | [11]; [17] -31% | [11]; at 11.0 µM 53% | [12]; at 1.2 µM -6% | [12]; at 3.7 µM -17% | [12]; at 11.0 µM 54% | [13]; [17] 23% | [14]; at 1.2 µM -8% | [14]; at 3.7 µM -20% | [14]; at 11.0 µM 50% | [15]; [17] 48% | [16]; at 1.2 µM 24% | [16]; at 3.7 µM 27% | [16]; [17] 11% | [16]; at 11.0 µM 60% | [1]; at 1.2 µM 0% | [1]; at 3.7 µM -3% | [1]; at 11.0 µM 11% | [2]; at 1.2 µM -7% | [2]; at 3.7 µM -8% | [2]; at 11.0 µM 46% | [3]; at 1.2 µM 12% | [3]; at 3.7 µM 11% | [3]; at 11.0 µM 62% | [4]; [17] -32% | [5]; at 1.2 µM 9% | [5]; at 3.7 µM 12% | [5]; at 11.0 µM 49%

O=[N+]([O-])c1ccc(=S)[nH]c1
inactive: [6]; at 1.2 µM 1% | [6]; at 3.7 µM 0% | [6]; at 11.0 µM -1% | [6]; at 33.0 µM 49% | [7]; at 1.2 µM -1% | [7]; at 3.7 µM -2% | [7]; at 11.0 µM -6% | [7]; at 33.0 µM 13% | [8]; at 1.2 µM 0% | [8]; at 3.7 µM -2% | [8]; at 11.0 µM 23% | [9]; at 1.2 µM -3% | [9]; at 3.7 µM -2% | [9]; at 11.0 µM 1% | [9]; at 33.0 µM 34% | [10]; at 1.2 µM 0% | [10]; at 3.7 µM -6% | [10]; [17] -5% | [10]; at 11.0 µM -5% | [10]; at 33.0 µM 28% | [11]; at 1.2 µM -2% | [11]; at 3.7 µM -1% | [11]; [17] -9% | [11]; at 11.0 µM -5% | [11]; at 33.0 µM 60% | [12]; at 1.2 µM -5% | [12]; at 3.7 µM -6% | [12]; at 11.0 µM -5% | [12]; at 33.0 µM 42% | [13]; [17] 32% | [14]; at 1.2 µM -1% | [14]; at 3.7 µM -8% | [14]; at 11.0 µM -8% | [14]; at 33.0 µM -10% | [14]; at 100.0 µM 67% | [15]; [17] 5% | [15]; [18] 55% | [15]; at 50.0 µM 37.6% | [16]; at 1.2 µM -6% | [16]; at 3.7 µM -7% | [16]; [17] 10% | [16]; at 11.0 µM -6% | [16]; at 33.0 µM 54% | [1]; at 1.2 µM 0% | [1]; at 3.7 µM 1% | [1]; at 11.0 µM 2% | [1]; at 33.0 µM 39% | [2]; at 1.2 µM 0% | [2]; at 3.7 µM 1% | [2]; at 11.0 µM 1% | [2]; at 33.0 µM 52% | [3]; at 1.2 µM 0% | [3]; at 3.7 µM 4% | [3]; at 11.0 µM 17% | [4]; [17] 51% | [5]; at 1.2 µM -1% | [5]; at 3.7 µM 0% | [5]; at 11.0 µM -5% | [5]; at 33.0 µM 40%
active: [6]; at 100.0 µM 93% | [7]; at 100.0 µM 78% | [8]; at 33.0 µM 85% | [8]; at 100.0 µM 97% | [9]; at 100.0 µM 93% | [10]; [18] 99% | [10]; at 50.0 µM 98.8% | [10]; at 100.0 µM 86% | [11]; [18] 88% | [11]; at 50.0 µM 99.4% | [11]; at 100.0 µM 99% | [12]; at 100.0 µM 99% | [13]; [18] 100% | [13]; at 50.0 µM 98.2% | [16]; [18] 98% | [16]; at 50.0 µM 99.3% | [16]; at 100.0 µM 98% | [1]; at 100.0 µM 93% | [2]; at 100.0 µM 96% | [3]; at 33.0 µM 76% | [3]; at 100.0 µM 99% | [4]; [18] 99% | [4]; at 50.0 µM 93.1% | [5]; at 100.0 µM 94%
